Growth data for 34 compounds are collected here from PubChem BioAssay (NCI).

This is part of a sample that, as a whole, favours compounds with a hit. Of some 83,000 tested, about 20% had one in any assay.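 Assay: single dose, 48 h. Readout: percent growth (0 = no net growth; negative = cell death). Active: <10.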 Activity calls are given as the source filed them.

This assay has as its system MCF7 breast. In words: NCI-60 one-dose screen, 48 h (100 = growth as untreated, 0 = no growth, -100 = all killed). The settings on record: 10 µM.
`CN1C(=O)N(C)C2SC(N/N=C/C=C/c3ccccc3)=NC21` (centres undefined): the growth is 27.6% (inactive).
`Cc1ccc(NC(=O)c2ccc(-n3c(=O)[nH]c4ccccc4c3=O)cc2)cc1`: the growth is 87.5% (inactive).
For `COc1cccc(/C=N/NC(=O)c2ccc3nc(-c4ccc(Cl)cc4)[nH]c3c2)c1O`, the growth is -78.5% (active).
In the case of `COc1ccc2ncc(C#Cc3cncc(C(=O)Nc4ccc(CN5CCN(C)CC5)c(C(F)(F)F)c4)c3)n2n1` it was -71.7% (active); in that of `O=C(CS(=O)(=O)c1oc(-c2ccc(Cl)cc2)nc1S(=O)(=O)c1ccccc1)N1CCCC1`, -70.1% (active).
As to `CC1=N/C(=C\c2ccc(N(C)C)cc2)C(=O)N1CCc1ccc(S(N)(=O)=O)cc1`, the growth was 91.8% (inactive).
As for `CCN1CCN(c2ccc(NC(=O)Nc3ccc(-c4cc(C(=O)NC(C)C)c5ncccc5n4)cc3)cc2C(F)(F)F)CC1`, the growth is -89.9% (active).
Regarding `O=C(c1ccc(Cl)cc1)C1[C@H](c2ccccc2Br)[C@@H](c2ccccc2)NC12C(=O)Nc1ccccc12` (some centres undefined), the growth is -4.27% (active).
As to `CN1CCN(c2ccc(Nc3nc(NCCCNC(=O)C4CCCCC4)c4sccc4n3)cc2)CC1`, the growth is 23.1% (inactive).
On to `CC1(c2ccccc2)NC(=O)N(CC(=O)Nc2ccc(C(=O)/C=C/c3ccc(Cl)cc3)cc2)C1=O` (centres undefined), for which the growth is -66.6% (active).
`CC(C)c1ccc(C(=O)Nc2sc3c(c2C(N)=O)CCC(=O)C3=O)cc1`: the growth was 79.3% (inactive).
In the case of `O=c1c2ccccc2nc(COc2ccccc2)n1/N=C/c1ccc(N2CCOCC2)cc1` it was 77.6% (inactive); in that of `CCN1CCN(Cc2ccc(NC(=O)c3cccc(-n4cc(-c5ccc(NC(C)=O)nc5)nn4)c3)cc2C(F)(F)F)CC1`, 70.4% (inactive); in that of `CCOC(=O)C1NN(c2ccc(S(N)(=O)=O)cc2)c2nc3nc(-c4cccs4)cc(-c4cccs4)c3c(=O)n21` (centres undefined), 74.2% (inactive).
As to `CN(CCF)c1ccc(/C=C/C(=O)c2ccc(N)cc2O)cc1`, the growth is 71.1% (inactive).
With `CC1(C)CC[C@]2(C(=O)O)CC[C@]3(C)C(=CC[C@@H]4[C@@]5(C)C/C(=C/c6ccncc6)[C@H](O)C(C)(C)[C@@H]5CC[C@]43C)[C@@H]2C1`, the growth is 24.4% (inactive).
In the case of `CN(C)c1cccc2c(S(=O)(=O)Nc3cccc(-c4csc(NC(=O)CCCCCN5CCN(c6cc7c(cc6F)C(=O)N(C6CCC(=O)NC6=O)C7=O)CC5)n4)c3)cccc12` (centres undefined) it was 73.5% (inactive); in that of `O=C(CSc1nnc(-c2ccc3nc(-c4ccccc4)[nH]c3c2)o1)Nc1ccc(Br)cc1`, 28.4% (inactive); in that of `CCNCCCn1c2c(c3cc(OC)c(OC)cc3c1=O)C(=O)c1cc3c(nc1-2)OCO3`, -88.9% (active).
As for `Cn1c(O)c(N=Nc2nc(-c3cc4ccccc4oc3=O)cs2)c2cc(Br)ccc21`, the growth is 77.4% (inactive).
As for `Clc1ccc(/C=N/Nc2ncnc3sc4c(c23)CCN(Cc2ccccc2)C4)cc1`, the growth was -47.5% (active).
Turning to `Cc1ccc(CSc2nc(-c3ccc(F)cc3)c(C#N)c(=O)[nH]2)cc1`, the growth is 89.2% (inactive).
As to `COc1csc(/C=N/NC(=O)c2[nH]c3ccc(Br)cc3c2-c2ccccc2)c1`, the growth was -3.06% (active).
In the case of `CCOC(=O)N/C(=C1/OCCN1C)[P+](c1ccccc1)(c1ccccc1)c1ccccc1`, the growth was 41.7% (inactive).
In the case of `COc1ccc(/C=C/C(=O)c2ccc(S(=O)(=O)NCCNc3nc(Nc4ccc(F)cc4)nc(N(C)C)n3)cc2)cc1`, the growth is -15.2% (active).
As to `N#Cc1c(NC(=O)c2ccc(C(F)(F)F)c(Cl)c2)sc2c1CCC(=O)C2`, the growth was -3.57% (active).
As to `O/N=C(\CSc1nnc(-c2c[nH]c3ccccc23)n1-c1ccccc1)c1ccc(Cl)cc1`, the growth is 3.27% (active).
In the case of `CN1CCCN(Cc2ccc(C(=O)Nc3cccc(Nc4ccc5c(O)cccc5n4)c3)cc2C(F)(F)F)CC1`, the growth is -96.5% (active).
Turning to `O=c1[nH]c2ccccc2cc1CSc1ccc(Nc2nccc(-c3ccc(C(F)(F)F)cc3)n2)cc1`, the growth is 25.3% (inactive).
As for `COc1ccccc1[C@H]1C(C(=O)c2ccc(Cl)cc2)C2(N[C@@H]1c1ccccc1)C(=O)Nc1ccc(Cl)cc12` (some centres undefined), the growth was -4.87% (active).
As to `N#Cc1c(Cl)nc(SCc2ccc(F)cc2)nc1-c1ccc(F)cc1`, the growth was 82.6% (inactive).
Next, `Cc1cc2c(c(O)c1Br)-c1ncoc1C(=O)[C@]1(C)CC[C@H](C(C)C)[C@H]21`: 10.1% (inactive).
On to `O=C1Nc2ccc(Cl)cc2/C1=C/c1ccc(OCc2ccccn2)cc1`, for which the growth was 28.9% (inactive).
As to `O=c1[nH]c2ccccc2cc1CSc1ccc(Nc2nccc(-c3ccc4c(c3)OCO4)n2)cc1`, the growth was 56% (inactive).
